Assay [1] concerns HIPK3.
For assay [2], the system named is HUNK.
Assay [3] has as its system T1, IKK-alpha.
T1 construct: gene CHUK

Assay [4] has as its system T2, IKK-beta.
T2 construct: gene IKBKB

Assay [5] has as its system INSR.
The test system of assay [6] is JAK1(JH1domain-catalytic).

Molecules are shown by their SMILES.
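Note: kd values determined as follow-up on hits from a single-replicate KINOMEscan panel screen.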

The term Kd denotes the free concentration of one partner at which half of the binding sites on the other are occupied at equilibrium, for simple one-to-one binding. A high value points to lower affinity. For `Cc1nnc(-c2ccc3occ(-c4ccc(S(C)=O)cc4)c3c2)[nH]1` (centres unmarked), in assay [1], the Kd was found to be 0.34 µM.

Take `Cc1c(O)cccc1Nc1ccnc2ccc(C(F)(F)F)cc12.Cl` [GW466413]: the Kd in assay [2] is greater than 10 µM.

In assay [3], `O=C1NC(=O)C(N2CCc3ccccc32)=C1c1ccccc1Cl` [SB-373598] returned a Kd greater than 10 µM.

In assay [4], `CC(C)(C)c1ccc(C(=O)Nc2cn3cc(Cl)ccc3n2)cc1` had a Kd greater than 10 µM.

Take `O=S(=O)(c1ccc(-c2ccnc3[nH]ccc23)cc1)N1CCCC1` [GSK846226]: the affinity in assay [4], expressed as Kd, was 0.27 µM.

`COc1cc2ncnc(Nc3ccc4nc(-c5ccccc5)[nH]c4c3)c2cc1OC.Cl` [GW282450] gave a Kd in assay [5] greater than 10 µM.

In the case of `Cc1cc(N2Cc3ccccc3C2)nc(Nc2ccc(S(=O)(=O)N3CCOCC3)cc2)n1.Cl` [GSK1669917], the Kd in assay [5] is greater than 10 µM.

In turn, `Cc1c(Cn2ccn3c(=O)cc(N4CCOCC4)nc23)cccc1C(F)(F)F` [GSK2289044] yielded a dissociation constant (Kd) in assay [6] greater than 10 µM.
